Experimental findings from PubChem BioAssay (NCI) are described below.

Assay in all cases: NCI-60 one-dose screen, 48 h (100 = growth as untreated, 0 = no growth, -100 = all killed)
Holding throughout (details): 10 µM unless noted

Test [1] concerns SK-MEL-2 melanoma.
Test [2] has as its system EKVX NSCLC.
Test [3] relates to SN12C renal.
In test [4] the test system is UO-31 renal.
The subject of test [5] is TK-10 renal.
In test [6] the test system is ACHN renal.
Test [7] has as its system CAKI-1 renal.
The subject of test [8] is A498 renal.
Test [9] concerns CCRF-CEM leukemia.
For test [10], the system named is MOLT-4 leukemia.
Test [11] relates to SR leukemia.
For test [12], the system named is RPMI-8226 leukemia.
The test system of test [13] is OVCAR-8 ovarian.
The test system of test [14] is OVCAR-5 ovarian.
The subject of test [15] is OVCAR-4 ovarian.
The test system of test [16] is SK-OV-3 ovarian.
Test [17] relates to IGROV1 ovarian.
The subject of test [18] is OVCAR-3 ovarian.
Test [19] has as its system HS 578T breast.
Test [20] has as its system NCI/ADR-RES ovarian.

The structures appear in SMILES notation. The panel holds about 83,000 compounds, 20% with a hit somewhere; the sample as a whole holds those more often.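 The endpoint reported here, percent growth, reads 100 for growth as untreated, 0 for no net growth and -100 for all cells dead.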 Unmarked numbers belong to inactive results. Activity calls are given as the source filed them. The calls were made as follows: active = growth percent below 10; inactive = the rest.

With `CNc1nc2ncc(-c3c(C)noc3C)cc2n1Cc1ccccc1`, the growth in [1] was 67.4%; in test [2], 62.6%; in test [3], 71.1%; in test [4] it was 21.3%; in test [5], 24.3%; in test [6], 42.1%. Moreover, the growth is 36.7% in test [7]; 0.868% (active) in [8]; 50.5% in test [9]; 48.9% in [10]; 27.9% in test [11]; -2.96% (active) in test [12]. The growth is 55.9% in [13]; 67.5% in test [14]; 53.6% in test [15]; 21% in test [16]; 63.6% in test [17]; 47.2% in test [18]. Further, the growth is 39.3% in test [19] and 67.4% in test [20].

Regarding `O=S(=O)(c1ccc(NCSc2nc3ccccc3s2)cc1)c1ccc(NCSc2nc3ccccc3s2)cc1`, the growth is 78.8% in [1]; 101% in test [2]; 95.5% in [3]; 60.2% in [4]; 92.6% in [5]; 102% in test [6]. Moreover, the growth was 95.4% in test [7]; 112% in test [8]; 71.8% in test [9]; 76.9% in test [10]; 83.4% in [11]; 92.1% in [12]. Further, the growth in test [13] was 96.8%; in [14] it was 107%; in [15] it was 117%; in [16], 71.3%; in test [17], 97%; in test [18], 97.7%. The results for the growth in test [19] and in test [20] were 90.6% and 102%, respectively.

On to `Cc1ccc(C2=Nc3c(N)nc(N)nc3NC(c3cccc(Nc4ccnc5cc(C(F)(F)F)ccc45)c3)C2)cc1` (stereo not given), for which the growth in test [1] is -8.24% (active); in test [2], 38.1%; in test [3] it was 39.2%; in test [4], 39.6%; in [5], 66%; in test [6], 39.1%. Further, the growth was 29% in [7]; 58.4% in [8]; 3.36% (active) in test [9]; 1.92% (active) in test [10]; -8.2% (active) in test [11]; -19.2% (active) in [12]. The growth in [13] is 36.2%; in test [14], 105%; in test [15], 58.2%; in [16], 31.4%; in test [17] it was 36.1%; in test [18] it was 12.6%. The growth was 26.3% in [19] and 30.1% in test [20].

Turning to `COc1cc(-c2c(-c3ccccc3)c[nH]c2C(=O)NCCCO)c(OC)c2c1OCO2`, the growth was 109% in test [1]; 99.2% in test [2]; 97.1% in test [3]; 85.7% in test [4]; 99% in test [5]; 98.9% in test [6]. The growth was 91.1% in test [7]; 74.6% in test [8]; 88.8% in test [9]; 92.5% in test [10]; 93.9% in test [11]; 99.7% in test [12]. For the same compound, the growth was 100% in [13]; 99.5% in test [14]; 107% in [15]; 96.4% in test [16]; 107% in [17]; 111% in [18]. For the same compound, the growth in [19] is 92.9%; in test [20], 106%.

Regarding `C=C(c1ccc(OC)c(/C=C/C(=O)c2cc(OC)c(OC)c(OC)c2)c1)c1cc(OC)c(OC)c(OC)c1`, the growth is 3.16% (active) in [1]; 15% in [2]; -13.9% (active) in test [3]; -85.6% (active) in test [4]; 24.3% in test [5]; -79.9% (active) in test [6]. For the same compound, the growth in test [7] was 24.6%; in test [8], -23.5% (active); in test [9], 17.9%; in [10], 12%; in test [11], 9.47% (active); in test [12], 10.1%. The growth was 6.59% (active) in test [13]; -51.3% (active) in test [14]; 40% in test [15]; 38.6% in [16]; 15.2% in test [17]; -39.8% (active) in test [18]. The growth is 96.5% in test [19] and -7.33% (active) in test [20].

For `CCN1C(=O)N(CC)C2C1NC(=S)N2/N=C/C=C/c1ccccc1` (stereo not given), the growth was 10.6% in test [1]; 27.8% in test [2]; 26.2% in test [3]; 40.7% in [4]; 49.6% in [5]; 22.8% in test [6]. Further, the growth in test [7] was 27.2%; in [8], -6.35% (active); in test [9], 2.75% (active); in [10], 8.08% (active); in test [11], 7.76% (active); in test [12], -8.74% (active). For the same compound, the growth in test [13] was 6.3% (active); in test [14], 59.6%; in test [15] it was 46.9%; in [16], 20.4%; in [17] it was 21%; in test [18], -8.49% (active). Also, the growth is 13.6% in test [19] and 0.601% (active) in test [20].

For `COc1ccc(Nc2nccc(Nc3ccc4[nH]ncc4c3)n2)cc1`, the growth in test [1] was 29.8%; in test [2] it was 50.9%; in [3], 43.4%; in [4] it was 15.9%; in test [5] it was 19.3%; in test [6], 29.2%. Moreover, the growth in test [7] is 38.3%; in test [8], 36.5%; in test [9], -1.69% (active); in test [10], 1.45% (active); in test [11] it was 4.38% (active); in test [12], 2.72% (active). Further, the growth is 9.36% (active) in test [13]; 52.1% in test [14]; 33.3% in [15]; 52.1% in test [16]; 50.6% in [17]; 48.9% in test [18]. For the same compound, the values for the growth in [19] and in [20] were 46.7% and 17.7%, respectively.

Regarding `CCN1CCN(C(=O)[C@]23CC[C@@H](C)[C@H](C)[C@@H]2C2=CC[C@@H]4[C@@]5(C)C/C(=C/c6ccncc6)C(=O)C(C)(C)[C@@H]5CC[C@@]4(C)[C@]2(C)CC3)CC1`, the growth is 33.5% in test [1]; 43.7% in test [2]; 28.1% in test [3]; 9.04% (active) in [4]; 38.7% in test [5]; 15.2% in [6]. The growth in [7] was 43.6%; in [8] it was -10.5% (active); in test [9], 5.24% (active); in test [10], 0.087% (active); in [11], -12.8% (active); in test [12], -29.5% (active). For the same compound, the growth in test [13] is 37.4%; in test [14], 34.2%; in [15], 29.8%; in [16], 70.2%; in test [17] it was 29.8%; in [18], 11.2%. Besides, the results for the growth in [19] and in test [20] were 7.21% (active) and 27.4%, respectively.

For the compound `CC(=O)/C(Br)=C/c1ccc(Br)o1`, the growth in [1] was 99.2%; in test [2], 105%; in [3], 73.5%; in [4], 52.7%; in test [5], 71.5%; in [6] it was 60.1%. For the same compound, the growth in test [7] was 26.1%; in [8] it was 105%; in test [9], -31% (active); in [10], -15.4% (active); in [11], -18.2% (active); in [12] it was 67.1%. For the same compound, the growth in [13] is 79%; in test [14] it was 95.6%; in test [15] it was 86.1%; in [16] it was 104%; in [17], 86.9%; in [18] it was 23.5%. For the same compound, the figures for the growth in test [19] and in [20] were 26.7% and 93.9%, respectively.

In the case of `COc1ccc(NC(=O)c2ccc(Cl)cc2Cl)cc1`, the growth in test [1] was 106%; in test [2] it was 89.1%; in test [3], 101%; in [4], 96.5%; in [5] it was 88.3%; in test [6], 117%. The growth in [7] was 95.7%; in test [8], 72.6%; in test [9], 106%; in test [10] it was 107%; in test [11], 98.2%; in test [12], 101%. The growth in test [13] is 98.6%; in test [14] it was 101%; in [15], 78.7%; in [16], 106%; in [17], 106%; in test [18] it was 106%. In addition, the growth in test [19] is 96.8%; in test [20], 97.5%.

Take `CC1OC(C(=O)N2CCN(CCO)CC2)CC1COC1CCCCC1` (stereo not given): the growth is 107% [50 µM] in test [1]; 99.8% [50 µM] in test [2]; 92.1% [50 µM] in [3]; 70.4% [50 µM] in test [4]; 129% [50 µM] in test [5]; 94.3% [50 µM] in test [6]. Also, the growth in test [7] is 85.3% [50 µM]; in [8] it was 126% [50 µM]; in [9], 106% [50 µM]; in test [10] it was 97.1% [50 µM]; in [11] it was 88% [50 µM]; in test [12], 96.3% [50 µM]. The growth in test [13] was 99.2% [50 µM]; in test [14] it was 104% [50 µM]; in test [15] it was 104% [50 µM]; in test [16] it was 97.9% [50 µM]; in test [17], 98% [50 µM]; in test [18], 96.7% [50 µM]. In addition, the results for the growth in [19] and in test [20] were 87.2% [50 µM] and 93% [50 µM], respectively.

For `O=C1/C(=C/c2ccc(-c3ccc(Cl)cc3)o2)SC(=S)N1CCc1ccc(O)cc1`, the growth is 58.5% in [1]; 80.5% in [2]; 63% in test [3]; 28.5% in test [4]; 51.1% in test [5]; 65.3% in [6]. Also, the growth is 20.4% in test [7]; 58.9% in test [8]; 13.5% in test [9]; 15.3% in test [10]; 24.5% in test [11]; 55.5% in test [12]. The growth in test [13] is 16.4%; in test [14], 75.2%; in test [15], 25.6%; in [16], 44.8%; in test [17] it was 31.8%; in test [18] it was 24.1%. Besides, the figures for the growth in test [19] and in test [20] were 36.6% and 77.3%, respectively.

Turning to `CC(=O)c1c(/C=C/c2ccc(C)cc2)c2ccccc2[nH]c1=O`, the growth in test [1] is 107%; in test [2], 95.1%; in test [3], 83.2%; in test [4], 49.6%; in test [5], 106%; in [6], 91%. For the same compound, the growth is 67.6% in test [7]; 81.2% in test [8]; 105% in test [9]; 87.1% in test [10]; 99.5% in test [11]; 91.5% in [12]. The growth in [13] is 86.8%; in [14] it was 100%; in [15], 88.9%; in test [16], 90.2%; in test [17], 57.4%; in [18], 92.5%. For the same compound, the figures for the growth in test [19] and in test [20] were 85.9% and 85.8%, respectively.
